Records with an inconclusive call do not appear. Activity calls are given as the source filed them. The call rests on the fitted dose curve; in most records, active means well fitted inhibition curve with a large enough effect; inconclusive means small, poorly fitted or top-dose-only effect; inactive means flat fitted curve, though single readings scatter.

Experiment in all cases: qHTS profiling for inhibitors of Plasmodium falciparum proliferation (AID 504749); further: nearly all actives have a fitted effect of over 60% in size
Common to all, as to details: P. falciparum in erythrocytes, SYBR Green DNA, 72 h; series mostly up to 28.7 µM
In general terms: In qHTS, concentration-response curves come from the screen itself.

In one assay the test system is DIV14. In short, it runs like this: (§1)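 Each compound contacts P. falciparum-infected red blood cells for 72 h at 37 C; lysis buffer (Tris, EDTA, saponin, Triton X, SYBR Green I) is added and fluorescence measured next morning; values normalized to controls.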
The next assay relates to DIV17. In short, it runs like this: as §1
Another assay relates to DIV30. In short, it runs like this:
as §1

The next assay concerns Dd2. In short, it runs like this:
as §1

A further assay deals with FAB9. In short, it runs like this: as §1
The test system of another assay is GB4. In short, it runs like this: as §1
The next assay concerns HB3. In short, it runs like this: as §1
A further assay has as its system ICS. In short, it runs like this: as §1
A further assay has as its system JCK. In short, it runs like this: as §1
Another assay deals with N140. In short, it runs like this:
as §1

A further assay has as its system P93_24. In short, it runs like this:
as §1

A further assay has as its system P94_40. In short, it runs like this:
as §1

The next assay concerns PAD. In short, it runs like this:
as §1

A further assay concerns PC15. In short, it runs like this: as §1
Another assay has as its system PC26. In short, it runs like this: as §1
For a further assay, the system named is PC49. In short, it runs like this:
as §1

The subject of another assay is SC27B. In short, it runs like this:
as §1

The test system of a further assay is TAB109. In short, it runs like this:
as §1

The test system of another assay is TAB113. In short, it runs like this: as §1
The test system of a further assay is ECU. In short, it runs like this:
as §1
Potency means the concentration at half of the fitted maximal effect.

With `COc1ccc(Cl)cc1C(=O)NCCc1ccc(S(=O)(=O)NC(=O)NC2CCCCC2)cc1`, the Potency entry in the assay on DIV14, in the assay on DIV17, with DIV30, in the assay on Dd2, in the assay on FAB9 and in the assay with GB4 was “inactive” in each case. Further, the Potency result in the assay with HB3, with ICS, in the assay with JCK, in the assay with N140, with P93_24 and in the assay with P94_40 was “inactive” throughout. For the same compound, the Potency result in the assay on PAD, with PC15, in the assay on PC26, in the assay on PC49, in the assay on SC27B and with TAB109 was “inactive” each time. Also, the Potency result in the assay on TAB113 is “inactive”.

`NCCNCCNCCN`: the Potency entry in the assay with DIV14, in the assay on DIV17, in the assay with DIV30, in the assay on Dd2, with ECU and in the assay on FAB9 was “inactive” throughout. In addition, the Potency result in the assay on GB4, with HB3, in the assay on ICS, in the assay on JCK, with N140 and in the assay on P93_24 was “inactive” in each case. Moreover, the Potency entry in the assay on PAD, in the assay on PC15, in the assay with PC26, in the assay with PC49, with SC27B and with TAB109 was “inactive” each time. Also, the Potency entry in the assay with TAB113 is “inactive”.

With `CCN(CC)CCNC(=O)c1c(C)[nH]c(/C=C2\C(=O)Nc3ccc(F)cc32)c1C`, the Potency with DIV14 was 4.78 µM (active); with DIV17, 5.36 µM (active); with DIV30, 13.5 µM (active); in the assay with Dd2, 11.2 µM (active); in the assay with ECU it was 7.94 µM (active); with GB4 it was 7.57 µM (active). Besides, the Potency is 8.91 µM (active) in the assay with HB3; 3.98 µM (active) with ICS; 8.91 µM (active) with N140; 6.31 µM (active) in the assay on P93_24; 7.94 µM (active) in the assay on P94_40; 5.01 µM (active) with PAD. Moreover, the Potency in the assay on PC15 is 8.91 µM (active); in the assay on PC26, 5.36 µM (active); in the assay on SC27B, 12.6 µM (active); in the assay on TAB109, 8.91 µM (active); in the assay with TAB113, 10 µM (active).

Consider `COc1cc(C)c(Cc2cnc(N)nc2N)cc1OC`, for which the Potency result in the assay with DIV14, in the assay with DIV17, with DIV30, in the assay with Dd2, in the assay with ICS and in the assay on JCK was “inactive” in each case. Moreover, the Potency entry with N140, with P93_24, in the assay with P94_40, in the assay on PAD, in the assay with PC15 and in the assay with PC26 was “inactive” each time. Further, the Potency result in the assay with PC49, in the assay on SC27B, with TAB109 and in the assay with TAB113 was “inactive” in each case. Besides, the figures for the Potency in the assay on ECU, in the assay with FAB9 and in the assay on GB4 were 5.01 µM (active), 5.62 µM (active) and 3.79 µM (active), respectively.

Regarding `Nc1nc2c(ncn2CCC(CO)CO)c(=O)[nH]1`, the Potency result with DIV14, with DIV17, in the assay with DIV30, with Dd2, with ECU and with FAB9 was “inactive” in each case. Moreover, the Potency result with GB4, with HB3, with ICS, in the assay with JCK, with N140 and in the assay on P93_24 was “inactive” throughout. The Potency result in the assay with P94_40, in the assay on PAD, with PC15, with PC26, in the assay on PC49 and in the assay on SC27B was “inactive” in each case. Further, the Potency entry with TAB109 and in the assay on TAB113 was “inactive” throughout.

As for `O=C1NS(=O)(=O)c2ccccc21`, the Potency result with DIV14, with DIV17, in the assay on DIV30, with Dd2, in the assay on ECU and in the assay on FAB9 was “inactive” throughout. The Potency entry in the assay on GB4, in the assay on HB3, with ICS, with JCK, in the assay on N140 and in the assay with P93_24 was “inactive” throughout. Further, the Potency entry in the assay with P94_40, in the assay with PAD, with PC15, in the assay on PC26, with PC49 and in the assay with SC27B was “inactive” throughout. Further, the Potency entry in the assay with TAB109 and with TAB113 was “inactive” each time.

For `O=c1cc[nH]c(=O)[nH]1`, the Potency entry with DIV14, in the assay with DIV17, in the assay with DIV30, in the assay with Dd2, in the assay with ECU and in the assay on FAB9 was “inactive” each time. The Potency entry in the assay on GB4, with HB3, in the assay on ICS, with JCK, in the assay with N140 and in the assay with P93_24 was “inactive” in each case. Moreover, the Potency entry in the assay with P94_40, in the assay on PAD, with PC15, in the assay with PC26, with PC49 and in the assay with SC27B was “inactive” throughout. For the same compound, the Potency entry in the assay on TAB109 and in the assay with TAB113 was “inactive” in each case.

As for `O=C(O)COc1nn(Cc2ccccc2)c2ccccc12`, the Potency entry in the assay on DIV14, in the assay with DIV17, in the assay with DIV30, in the assay on Dd2, in the assay with ECU and in the assay on FAB9 was “inactive” each time. In addition, the Potency entry in the assay on GB4, in the assay on HB3, with ICS, in the assay on JCK, with N140 and in the assay on P93_24 was “inactive” each time. Moreover, the Potency result with P94_40, in the assay with PAD, with PC15, with PC26, in the assay with PC49 and in the assay with SC27B was “inactive” in each case. Besides, the Potency result in the assay with TAB109 and in the assay with TAB113 was “inactive” in each case.

Consider `CCN(CC)CCNC(=O)c1cc(Cl)c(N)cc1OC`, for which the Potency entry with DIV14, with DIV17, in the assay with DIV30, with Dd2, in the assay on ECU and in the assay with FAB9 was “inactive” each time. For the same compound, the Potency result in the assay with GB4, in the assay with HB3, in the assay with ICS, in the assay on JCK, in the assay on N140 and in the assay with P93_24 was “inactive” throughout. The Potency result with P94_40, with PAD, in the assay on PC15, in the assay with PC26, with PC49 and in the assay on SC27B was “inactive” throughout. The Potency result in the assay with TAB109 and in the assay on TAB113 was “inactive” each time.

On to `CC(C)(C)C(=O)C(Oc1ccc(Cl)cc1)n1ccnc1` (stereo unspecified), for which the Potency in the assay on DIV14 was 13.5 µM (active); in the assay on DIV17, 13.5 µM (active); in the assay with DIV30, 12 µM (active); with Dd2, 11.2 µM (active); with ECU, 10 µM (active); in the assay on GB4, 13.5 µM (active). For the same compound, the Potency with ICS is 12.6 µM (active); with N140, 8.91 µM (active); in the assay with P93_24, 5.01 µM (active); with P94_40, 7.94 µM (active); with PAD, 8.91 µM (active); in the assay with PC26 it was 16.9 µM (active). For the same compound, the Potency in the assay with TAB109 and with TAB113 was 10 µM (active) each time. For the same compound, the Potency entry with FAB9 and in the assay with JCK was “inactive” in each case.

Regarding `O=S(=O)(O)c1cc(I)c(O)c2ncccc12`, the Potency result in the assay on DIV14, in the assay on DIV17, with DIV30, in the assay on Dd2, in the assay with ECU and in the assay on FAB9 was “inactive” throughout. For the same compound, the Potency entry in the assay with GB4, in the assay on HB3, with JCK, in the assay with N140, with P93_24 and in the assay on P94_40 was “inactive” throughout. The Potency result in the assay with PAD, with PC15, in the assay with PC26, in the assay with PC49, in the assay on SC27B and in the assay on TAB109 was “inactive” in each case. For the same compound, in the assay on TAB113, the Potency result is “inactive”.

`C[C@H]1O[C@@H](n2cc(F)c(=O)[nH]c2=O)[C@H](O)[C@@H]1O`: the Potency entry in the assay with DIV14, with DIV17, in the assay on DIV30, in the assay on Dd2, in the assay with ECU and with FAB9 was “inactive” each time. Moreover, the Potency entry in the assay on GB4, in the assay with HB3, in the assay with JCK, with N140, in the assay on P93_24 and in the assay on P94_40 was “inactive” each time. The Potency result in the assay on PAD, in the assay with PC15, in the assay with PC26, in the assay on PC49, in the assay with SC27B and with TAB109 was “inactive” in each case. Besides, the Potency entry with TAB113 was “inactive”.

As for `Cc1c(Cl)cccc1Nc1ccccc1C(=O)O`, the Potency result with DIV14, in the assay with DIV17, with DIV30, with Dd2, with ECU and with FAB9 was “inactive” each time. The Potency entry with GB4, with JCK, in the assay on N140, with P93_24, in the assay on P94_40 and with PAD was “inactive” in each case. The Potency result with PC15, in the assay on PC26, in the assay with PC49, in the assay with SC27B, in the assay on TAB109 and in the assay on TAB113 was “inactive” each time.

The record behind these values is PubChem BioAssay (NCATS).
